The campaign covered roughly 5,500 compounds. About 2,000 (36%) were called active. Inconclusive results (about 18%) are left out. Rule as the data show it: active = normalized growth mostly below about 0.91 (no sharp cut-off); inconclusive = no clear call, values can overlap the other calls; inactive = mostly above about 0.92. The list shows a part of the results.
Assay: chemical genetic growth profiling, strain panel (AID 1159580);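 also: tested at 20 µM; growth read once vehicle control cultures reached saturation at 30 °C; 1 = growth at the plate median or of vehicle wells; lower values mean less growth of the strain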
Settings: growth OD
[1] = S. cerevisiae deletion strains, locus YDL101C, strain DUN1, hits give low values
[2] = S. cerevisiae deletion strains, locus YHR030C, strain SLT2, hits give low values

Measured: normalized growth

O=C(CCc1nc(-c2ccc(Cl)cc2)no1)NNS(=O)(=O)c1cc(Cl)c(Cl)cc1Cl
inactive: S. cerevisiae deletion strains, locus YAL013W, strain DEP1, hits give low values 1.01 | S. cerevisiae deletion strains, locus YBR229C, strain ROT2, hits give low values 1.01 | S. cerevisiae deletion strains, locus YCL061C, strain MRC1, hits give low values 1.01 | [1] 1.03 | S. cerevisiae deletion strains, locus YDL134C, strain PPH21, hits give low values 1 | S. cerevisiae deletion strains, locus YDR150W, strain NUM1, hits give low values 0.998 | S. cerevisiae deletion strains, locus YEL061C, strain CIN8, hits give low values 0.961 | S. cerevisiae deletion strains, locus YGR078C, strain PAC10, hits give low values 1.02 | [2] 0.98 | S. cerevisiae deletion strains, locus YHR087W, strain rtc3, hits give low values 0.958 | S. cerevisiae deletion strains, locus YJR043C, strain POL32, hits give low values 0.999 | S. cerevisiae deletion strains, locus YJR075W, strain HOC1, hits give low values 0.994 | S. cerevisiae deletion strains, locus YLR039C, strain RIC1, hits give low values 0.971 | S. cerevisiae deletion strains, locus YLR058C, strain SHM2 (second series), hits give low values 1.01 | S. cerevisiae deletion strains, locus YLR085C, strain ARP6, hits give low values 1 | S. cerevisiae deletion strains, locus YLR262C, strain YPT6, hits give low values 1.03 | S. cerevisiae deletion strains, locus YML094W, strain GIM5, hits give low values 0.968 | S. cerevisiae deletion strains, locus YMR219W, strain ESC1, hits give low values 1 | S. cerevisiae deletion strains, locus YMR263W, strain SAP30, hits give low values 1.01 | S. cerevisiae deletion strains, locus YNL153C, strain GIM3, hits give low values 1 | S. cerevisiae deletion strains, locus YNL298W, strain CLA4 (second series), hits give low values 0.993 | S. cerevisiae deletion strains, locus YNL322C, strain KRE1, hits give low values 1.02 | S. cerevisiae deletion strains, locus YNR030W, strain Alg12, hits give low values 1.03 | S. cerevisiae deletion strains, locus YOL006C, strain TOP1, hits give low values 1.02 | S. cerevisiae deletion strains, locus YPL055C, strain LGE1, hits give low values 0.973 | S. cerevisiae deletion strains, locus YPL241C, strain CIN2, hits give low values 1.04 | S. cerevisiae deletion strains, locus YPR135W, strain CTF4, hits give low values 1.03 | S. cerevisiae strains, strain wild type, hits give low values 1

CC(=O)c1ccc(Cl)c(NS(=O)(=O)c2cc(Cl)c(Cl)cc2Cl)c1
inactive: S. cerevisiae deletion strains, locus YAR019C, strain CDC15, hits give low values 0.906 | S. cerevisiae deletion strains, locus YBL105C, strain PKC1, hits give low values 0.925 | S. cerevisiae deletion strains, locus YBR135W, strain CKS1, hits give low values 0.91 | S. cerevisiae deletion strains, locus YBR136W, strain MEC1, hits give low values 0.914 | S. cerevisiae deletion strains, locus YDL017W, strain CDC7, hits give low values 0.925 | [1] 0.95 | S. cerevisiae deletion strains, locus YDL108W, strain KIN28, hits give low values 0.905 | S. cerevisiae deletion strains, locus YDL132W, strain cdc53, hits give low values 0.9 | S. cerevisiae deletion strains, locus YDL214C, strain PRR2, hits give low values 0.868 | S. cerevisiae deletion strains, locus YDR052C, strain DBF4, hits give low values 0.933 | S. cerevisiae deletion strains, locus YDR054C, strain cdc34, hits give low values 0.909 | S. cerevisiae deletion strains, locus YDR477W, strain SNF1, hits give low values 0.799 | S. cerevisiae deletion strains, locus YER123W, strain YCK3, hits give low values 0.794 | S. cerevisiae deletion strains, locus YER133W, strain GLC7, hits give low values 0.875 | S. cerevisiae deletion strains, locus YFL029C, strain CAK1, hits give low values 0.898 | S. cerevisiae deletion strains, locus YFR003C, strain YPI1, hits give low values 0.917 | S. cerevisiae deletion strains, locus YFR019W, strain FAB1, hits give low values 0.881 | S. cerevisiae deletion strains, locus YFR028C, strain CDC14, hits give low values 0.895 | S. cerevisiae deletion strains, locus YGR040W, strain KSS1, hits give low values 0.805 | S. cerevisiae deletion strains, locus YGR052W, strain FMP48, hits give low values 0.781 | S. cerevisiae deletion strains, locus YGR092W, strain DBF2, hits give low values 0.631 | S. cerevisiae deletion strains, locus YHR079C, strain IRE1, hits give low values 0.697 | S. cerevisiae deletion strains, locus YHR082C, strain KSP1, hits give low values 0.735 | S. cerevisiae deletion strains, locus YHR205W, strain SCH9, hits give low values 0.801 | S. cerevisiae deletion strains, locus YIL147C, strain SLN1, hits give low values 0.904 | S. cerevisiae deletion strains, locus YJL095W, strain BCK1, hits give low values 0.636 | S. cerevisiae deletion strains, locus YJL128C, strain PBS2, hits give low values 0.835 | S. cerevisiae deletion strains, locus YJL157C, strain FAR1, hits give low values 0.877 | S. cerevisiae deletion strains, locus YJR016C, strain ILV3, hits give low values 0.921 | S. cerevisiae deletion strains, locus YJR066W, strain TOR1 (second series), hits give low values 0.811 | S. cerevisiae deletion strains, locus YJR066W, strain TOR1, hits give low values 0.719 | S. cerevisiae deletion strains, locus YKL048C, strain ELM1, hits give low values 0.843 | S. cerevisiae deletion strains, locus YKL067W, strain YNK1, hits give low values 0.864 | S. cerevisiae deletion strains, locus YKL101W, strain HSL1, hits give low values 0.814 | S. cerevisiae deletion strains, locus YKL193C, strain SDS22, hits give low values 0.906 | S. cerevisiae deletion strains, locus YKL203C, strain TOR2, hits give low values 0.905 | S. cerevisiae deletion strains, locus YLR133W, strain CKI1, hits give low values 0.865 | S. cerevisiae deletion strains, locus YLR403W, strain SFP1, hits give low values 0.826 | S. cerevisiae deletion strains, locus YML070W, strain DAK1, hits give low values 0.811 | S. cerevisiae deletion strains, locus YMR001C, strain CDC5, hits give low values 0.899 | S. cerevisiae deletion strains, locus YMR205C, strain PFK2 (second series), hits give low values 0.905 | S. cerevisiae deletion strains, locus YMR277W, strain FCP1, hits give low values 0.885 | S. cerevisiae deletion strains, locus YNL006W, strain LST8, hits give low values 0.925 | S. cerevisiae deletion strains, locus YNL020C, strain ARK1, hits give low values 0.829 | S. cerevisiae deletion strains, locus YNL161W, strain CBK1, hits give low values 0.921 | S. cerevisiae deletion strains, locus YNL183C, strain NPR1, hits give low values 0.819 | S. cerevisiae deletion strains, locus YNL207W, strain RIO2, hits give low values 0.906 | S. cerevisiae deletion strains, locus YNL307C, strain MCK1 (second series), hits give low values 0.786 | S. cerevisiae deletion strains, locus YOL078W, strain AVO1, hits give low values 0.9 | S. cerevisiae deletion strains, locus YOL136C, strain PFK27, hits give low values 0.789 | S. cerevisiae deletion strains, locus YOR061W, strain CKA2, hits give low values 0.744 | S. cerevisiae deletion strains, locus YOR119C, strain RIO1, hits give low values 0.832 | S. cerevisiae deletion strains, locus YOR231W, strain MKK1, hits give low values 0.704 | S. cerevisiae deletion strains, locus YOR329C, strain SCD5, hits give low values 0.923 | S. cerevisiae deletion strains, locus YPL031C, strain PHO85, hits give low values 0.788 | S. cerevisiae deletion strains, locus YPL153C, strain RAD53, hits give low values 0.768 | S. cerevisiae deletion strains, locus YPL204W, strain HRR25, hits give low values 0.763 | S. cerevisiae deletion strains, locus YPL209C, strain IPL1, hits give low values 0.916 | S. cerevisiae deletion strains, locus YPR025C, strain CCL1, hits give low values 0.912 | S. cerevisiae deletion strains, locus YPR106W, strain ISR1, hits give low values 0.904 | S. cerevisiae deletion strains, strain NNK1, hits give low values 0.894 | S. cerevisiae deletion strains, strain TSCII, hits give low values 0.898
active: S. cerevisiae deletion strains, locus YBR160W, strain CDC28, hits give low values 0.886 | S. cerevisiae deletion strains, locus YDL028C, strain MPS1, hits give low values 0.89 | S. cerevisiae deletion strains, locus YDR226W, strain ADK1, hits give low values 0.897 | S. cerevisiae deletion strains, locus YFL009W, strain cdc4, hits give low values 0.881 | [2] 0.317 | S. cerevisiae deletion strains, locus YLR113W, strain HOG1, hits give low values 0.648 | S. cerevisiae deletion strains, locus YNL222W, strain SSU72, hits give low values 0.884 | S. cerevisiae deletion strains, locus YPL256C, strain CLN2, hits give low values 0.664 | S. cerevisiae deletion strains, locus YPR111W, strain DBF20, hits give low values 0.858

Source: PubChem BioAssay AID1159580 (chemical genetic matrix, 2015)
